Here are results for 31 compounds from ChEMBL document CHEMBL1157539, “Thousands of chemical starting points for antimalarial lead identification” (Nature, 2010).

Holding throughout (assay type): functional
The subject of assay [1] is Plasmodium falciparum. Put plainly: GSK_TCMDC: Inhibition of Plasmodium falciparum 3D7 in whole red blood cells, using parasite LDH activity as an index of growth. Test compounds present at 2uM.
Assay [2] has as its system Plasmodium falciparum. Description: GSK_TCMDC: Inhibition of Plasmodium falciparum Dd2 in whole red blood cells, using parasite LDH activity as an index of growth. Test compounds present at 2uM.
The next assay has as its system HepG2. Description: GSK_TCMDC: Percent inhibition of human HepG2 cell line. Test compounds present at 10uM.

Consider `Cc1ccc(NC(C)C(=O)Nc2ccc(C#N)cc2)cc1S(=O)(=O)N1CCCCC1` (stereo not drawn), for which the Inhibition – broadly, the change of the read-out against control, counted positive when it falls – is recorded as 92% in the assay with Plasmodium falciparum [1], 92% with Plasmodium falciparum [2] and 11% in the assay with HepG2.

For the compound `CN(C)CCN(C)Cc1ccc(-c2ccc3c(Nc4ccc(Oc5ccccn5)cc4)ccnc3c2)o1`, the Inhibition in the assay with Plasmodium falciparum [1] was determined as 100%; with Plasmodium falciparum [2] it was 100%; in the assay with HepG2, 16%.

Take `COc1ccc(CNCc2ccc(F)cc2)cc1-c1cccc(S(=O)(=O)NCCN2CCCC2)c1.O=C(O)C(F)(F)F`: the Inhibition in the assay with Plasmodium falciparum [1] was 100%; in the assay on Plasmodium falciparum [2] it was 54%; with HepG2, 43%.

In the case of `CCOc1ccc(Br)cc1/C=C/C(=O)Nc1ccc2c(c1)CN(C)CCC2.O=C(O)C(F)(F)F`, the Inhibition in the assay with Plasmodium falciparum [1] is 97%; in the assay on Plasmodium falciparum [2], 37%; in the assay with HepG2, 18%.

As to `Cc1noc(C)c1-c1ccc2c(Nc3ccc([N+](=O)[O-])cc3)c(C(N)=O)cnc2c1.Cl`, the Inhibition in the assay on Plasmodium falciparum [1] is 100%; in the assay with Plasmodium falciparum [2] it was 98%; in the assay with HepG2 it was 4%.

As for `CCn1c(C2CCN(CCC3CCN(C(=O)/C=C/c4ccc(Cl)c(Cl)c4)CC3)CC2)nc2ccccc21`, the Inhibition in the assay with Plasmodium falciparum [1] is 86%; with Plasmodium falciparum [2], 0%; in the assay on HepG2, 17%.

In the case of `C=C(NC(=O)C1CCCCC1)C(=O)OC`, the Inhibition with Plasmodium falciparum [1] is recorded as 93%; in the assay with Plasmodium falciparum [2] it was 3%; in the assay with HepG2, 15%.

As to `Br.CC(C)(C)c1ccc(OCCCON2C(N)=NC(N)=NC2(C)C)cc1`, the Inhibition in the assay with Plasmodium falciparum [1] is 93%; in the assay on Plasmodium falciparum [2] it was 76%; in the assay on HepG2, 77%.

Consider `CCCCCCc1cc(OC)c(OC)cc1C(C)Nc1ccnc2cc(Cl)ccc12` (stereo not drawn), for which the Inhibition with Plasmodium falciparum [1] is reported as 95%; in the assay on Plasmodium falciparum [2] it was 79%; with HepG2 it was 6%.

Turning to `CCN(CC)CCN(Cc1ccc(-c2ccc(C(F)(F)F)cc2)cc1)C(=O)Cn1c(CCC2CCCCC2)nc(=O)c2ccccc21.O=C(O)C(O)C(O)C(=O)O`, the Inhibition with Plasmodium falciparum [1] was 87%; with Plasmodium falciparum [2], 25%; with HepG2, 32%.

For the compound `Cc1ccc(NC(=O)Nc2ccc(I)c(OCCN(C)C)c2)cc1Cl`, the Inhibition is 98% in the assay with Plasmodium falciparum [1], 22% in the assay with Plasmodium falciparum [2] and 11% in the assay on HepG2.

As for `Cc1nc(C)c(CC(=O)Nc2cccc(-c3cccc(-c4nc5cc(C(F)(F)F)ccc5[nH]4)c3)c2)s1`, the Inhibition in the assay on Plasmodium falciparum [1] amounted to 95%; in the assay with Plasmodium falciparum [2], 30%; with HepG2, 49%.

As for `CN(C)CCn1c(N)c(-c2nc3ccccc3s2)c2nc(C#N)c(C#N)nc21`, the Inhibition was determined as 94% in the assay with Plasmodium falciparum [1], 40% in the assay with Plasmodium falciparum [2] and 4% in the assay with HepG2.

With `O=C(NC(c1ccc(Cl)cc1)c1ccc2cccnc2c1O)c1ccccc1` (stereo not drawn), the Inhibition in the assay on Plasmodium falciparum [1] was 87%; in the assay with Plasmodium falciparum [2], 80%; with HepG2, 44%.

Consider `Cc1cccc2nc(-c3cccc(-c4cccc(NC(=O)Nc5cccc(C#N)c5)c4)c3)[nH]c12`, for which the figures for the Inhibition in the assay with Plasmodium falciparum [1], with Plasmodium falciparum [2] and in the assay with HepG2 were 100%, 99% and 22%, respectively.

With `CS(=O)(=O)NCCCNCc1ccc(-c2ccc(-c3nc4cc(C(F)(F)F)ccc4[nH]3)s2)cc1.O=C(O)C(F)(F)F`, the figures for the Inhibition in the assay with Plasmodium falciparum [1], in the assay on Plasmodium falciparum [2] and with HepG2 were 99%, 73% and 21%, respectively.

As to `N=C(N)NCCN(Cc1ccccc1)c1ccccc1`, the Inhibition was 100% in the assay on Plasmodium falciparum [1], 98% in the assay on Plasmodium falciparum [2] and 8% with HepG2.

Regarding `CN(C)c1ccc(-c2csc(C(=O)NC3CCN(Cc4ccc(C(C)(C)C)cc4)C3)c2)cc1.O=C(O)C(F)(F)F` (stereo not drawn), the Inhibition in the assay with Plasmodium falciparum [1] amounted to 99%; in the assay on Plasmodium falciparum [2], 50%; in the assay with HepG2, 26%.

`CCOc1cc2ncnc(Nc3cc(Cl)c(Cl)c(Cl)c3)c2cc1OCC.Cl`: the Inhibition is recorded as 100% in the assay with Plasmodium falciparum [1], 98% in the assay on Plasmodium falciparum [2] and 11% in the assay on HepG2.

In the case of `COc1ccc(C(=O)N[C@@H](CC(C)C)C(=O)N[C@H](/C=N/NC(=O)c2ccccc2)CCc2ccccc2)cc1OCCN1CCOCC1`, the Inhibition in the assay on Plasmodium falciparum [1] is given as 96%; with Plasmodium falciparum [2] it was 86%; in the assay on HepG2, 2%.

For the compound `Cl.Nc1ncc(Cc2cc(Cl)c(N)c3ncccc23)c(N)n1`, the Inhibition in the assay with Plasmodium falciparum [1] is recorded as 89%; in the assay with Plasmodium falciparum [2] it was 95%; with HepG2, 5%.

Consider `Cl.N#CC1(CCCNCCc2ccc(O)cc2)CCCc2c(O)cccc21` (stereo not drawn), for which the Inhibition amounted to 95% with Plasmodium falciparum [1], 3% in the assay on Plasmodium falciparum [2] and 0% with HepG2.

In the case of `CN(C)CCCOc1ccc(CN2CC[C@H](NC(=O)c3ccc(Cl)c(Cl)c3)C2)c2ccccc12.O=C(O)C(F)(F)F`, the Inhibition in the assay with Plasmodium falciparum [1] was found to be 100%; with Plasmodium falciparum [2], 97%; with HepG2, 81%.

With `c1ccc(CSC2=NNC(c3ccccn3)S2)cc1` (stereo not drawn), the Inhibition in the assay on Plasmodium falciparum [1] is given as 80%; in the assay with Plasmodium falciparum [2], 65%; with HepG2 it was 6%.

For `O=C(/C=C/c1ccc(Cl)c(Cl)c1)NCCCCN1CCCN(C(=O)Nc2ccc(F)c(Cl)c2)CC1`, the Inhibition in the assay on Plasmodium falciparum [1] is listed as 87%; with Plasmodium falciparum [2], 2%; in the assay on HepG2, 69%.

In the case of `NCc1ccc(-c2cccc(CNC3CCN(Cc4ccccc4)CC3)c2)cc1.O=C(O)C(F)(F)F`, the Inhibition is on record as 100% with Plasmodium falciparum [1], 50% with Plasmodium falciparum [2] and 24% in the assay with HepG2.

As to `CCN1CCC(N(Cc2ccc(-c3ccc(C(F)(F)F)cc3)cc2)C(=O)Cn2nc(C)c(=O)cc2SCc2ccc(F)cc2)CC1.O=C(O)C(O)C(O)C(=O)O`, the Inhibition in the assay on Plasmodium falciparum [1] worked out at 94%; in the assay on Plasmodium falciparum [2], 94%; with HepG2 it was 77%.

In the case of `COc1ccc(O)c(C(=O)c2cnc3c(c2)c(-c2ccc(F)cc2)c(C#N)c(=O)n3C)c1`, the Inhibition in the assay on Plasmodium falciparum [1] turned out to be 92%; with Plasmodium falciparum [2] it was 14%; in the assay on HepG2, 7%.

Take `CC(=O)Nc1ccc(CCNC(C)Cc2ccc(C(=O)Nc3ccc(CC(C)NCCc4cccc(Cl)c4)cc3)cc2)cc1.Cl` (stereo not drawn): the Inhibition in the assay on Plasmodium falciparum [1] is listed as 100%; in the assay on Plasmodium falciparum [2] it was 84%; in the assay on HepG2 it was 50%.

For the compound `Cl.c1ccc(COc2ccc(Nc3ncnc4ccc(-c5ccc(CN6CCSCC6)o5)cc34)cc2)cc1`, the figures for the Inhibition in the assay on Plasmodium falciparum [1], in the assay with Plasmodium falciparum [2] and with HepG2 were 94%, 4% and 4%, respectively.

`CC(C)c1ccc(NC(=O)c2ccc(CN3CCCN(Cc4cccc(O)c4)CC3)cc2)cc1.O=C(O)C(F)(F)F`: the Inhibition in the assay with Plasmodium falciparum [1] stood at 100%; with Plasmodium falciparum [2], 58%; in the assay with HepG2, 51%.
